Experimental findings from PubChem BioAssay (NCATS) are described below.

Inconclusive results are not listed. The source made the active and inactive calls. Unless noted, the call rests on the fitted dose curve; in most records, active means well fitted inhibition curve with a large enough effect; inconclusive means small, poorly fitted or top-dose-only effect; inactive means flat fitted curve, though single readings scatter.

For assay [1], the target named is Glutathione peroxidase 1 (Homo sapiens) (UniProt P07203). The experiment in a line: Primary qHTS Assay for Inhibitors of Recombinant Selenoprotein Glutathione Peroxidase 1 (GPX1) (AID 1845191). Further: nearly all actives have a fitted effect of over 65% in size. On activity, negative = inhibition: on the % scale 0 is the no-effect control and ±100 the full control effect. Summed up: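 GR-coupled readout: NADPH consumption tracked by fluorescence, ex 340/em 450 nm, at t=0 and after 15 min at RT. Final mix 10 nM GPX1, 1 mM GSH, 0.5 mM CHP, 0.5 mM NADPH, 100 nM GR, 0.01% BSA, following 30 min enzyme–compound preincubation.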
On the technique in general: Quantitative high-throughput screening tests each substance at several concentrations.

Assay [2] addresses Phospholipid hydroperoxide glutathione peroxidase GPX4 (Homo sapiens) (UniProt P36969). The experiment in a line: Primary qHTS Assay for Inhibitors of Recombinant Selenoprotein Glutathione Peroxidase 4 (GPX4) (AID 1845192). Further: nearly all actives have a fitted effect of over 65% in size. Summed up: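 Steps: GPX4 plus compound, 30 min RT; add GR/GSH/NADPH master mix; start with cumene hydroperoxide; read 340/450 nm fluorescence at 0 and 15 min. Finals were 200 nM GPX4, 1 mM GSH, 0.5 mM CHP, 0.5 mM NADPH, 100 nM GR.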

A short description of assay [3]: qHTS profiling for inhibitors of Plasmodium falciparum proliferation (AID 504749). Further: nearly all actives have a fitted effect of over 60% in size. Further: potency means the concentration at half of the fitted maximal effect.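 On activity, negative = inhibition: 0% = DMSO vehicle and full inhibition = artemisinin control.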 The note with it: P. falciparum in erythrocytes, SYBR Green DNA, 72 h. Summed up:
(§1)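 SYBR Green fluorescence (ex 485 nm, em 535 nm) reports parasite DNA after 72 h compound exposure of infected red cells at 0.3% parasitemia, 2.5% hematocrit; signal normalized to 0.29 uM artemisinin and vehicle wells.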

For the next assay, the system named is 3D7. Described as above. The note with it: P. falciparum in erythrocytes, SYBR Green DNA, 72 h; series mostly up to 28.7 µM. The gist of the method: as §1
The subject of another assay is 7G8. Described as above. Particulars: P. falciparum in erythrocytes, SYBR Green DNA, 72 h; series mostly up to 28.7 µM. Summed up: as §1
In a further assay the test system is AA1029. The assay is described as above. Particulars: P. falciparum in erythrocytes, SYBR Green DNA, 72 h; series mostly up to 28.7 µM. Summed up:
as §1

A further assay relates to AS120. Described as above. The note with it: P. falciparum in erythrocytes, SYBR Green DNA, 72 h; series mostly up to 28.7 µM. The gist of the method:
as §1

In the next assay the test system is ATS189. The description is as above. The note with it: P. falciparum in erythrocytes, SYBR Green DNA, 72 h; series mostly up to 28.7 µM. The gist of the method: as §1
Assay [4] is described as follows: qHTS drug screen for cell cycle checkpoint inhibitors in PARPi-resistant BRCA-mutant ovarian cancer cell lines. (AID 1963452; calls by dose curve). Particulars: PEO1/OlaR viability, CellTiter-Glo luminescence, 96 h, stronger effect = lower value. The gist of the method:
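PEO1, PEO4 and PEO1/OlaR ovarian cancer cells, 600 per well, exposed 96 h at 37C to a dilution series. Viability read by CellTiter-Glo luminescence, normalized to DMSO and empty wells; activity summarized as Z-AUC.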

[5] abbreviates: at 28.7 µM (top of the series), parasite line A.
Setting [6] is: at 28.7 µM (top of the series), parasite line B.
Where [7] appears, read: measured here: PEO1 parental Z-AUC.

Chain of Glutathione peroxidase 1 (Homo sapiens) (P07203 whole entry, looked up): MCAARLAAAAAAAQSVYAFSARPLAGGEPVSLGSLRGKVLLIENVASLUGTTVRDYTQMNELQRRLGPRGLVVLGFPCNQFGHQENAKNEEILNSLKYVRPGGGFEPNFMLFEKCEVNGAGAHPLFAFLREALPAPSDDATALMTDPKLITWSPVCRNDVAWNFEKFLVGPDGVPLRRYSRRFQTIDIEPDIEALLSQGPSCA
Chain of Phospholipid hydroperoxide glutathione peroxidase GPX4 (Homo sapiens) (P36969 whole entry, looked up): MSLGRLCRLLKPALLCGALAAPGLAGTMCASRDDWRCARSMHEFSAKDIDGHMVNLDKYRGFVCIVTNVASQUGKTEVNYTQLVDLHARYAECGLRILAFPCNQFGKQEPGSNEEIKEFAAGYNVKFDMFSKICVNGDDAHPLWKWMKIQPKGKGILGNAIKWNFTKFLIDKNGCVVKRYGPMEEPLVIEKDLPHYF

Turning to `O=C(O)CCC(=O)O`, the Potency result (in assay [1]; in assay [2]; with 3D7; in the assay with 7G8; in the assay on AA1029; with AS120) was “inactive” in each case. Also, the Potency entry in the assay with ATS189 was “inactive”. The activity, negative = inhibition is 10.3% (inactive) in assay [3] (setting [5]) and 13.7% (inactive) in assay [3] (setting [6]).
Consider `CCOC(=O)[C@H](CCc1ccccc1)N[C@@H](C)C(=O)N1CCC[C@H]1C(=O)O`, for which the Potency entry (in [1]; in assay [2]; with 3D7; in the assay on 7G8; with AS120; in the assay on ATS189) was “inactive” throughout. Further, the results for the Z-AUC in assay [4], in assay [4] (setting [7]) and in assay [4] (measured here: PEO4 Z-AUC) were 0.643 (inactive), 0.764 and 0.867, respectively. In [3] (setting [5]), the activity, negative = inhibition was 7.69% (inactive).
For the molecule `C[C@@H](N)C(=O)O`, the Potency result (in [1]; in assay [2]; in the assay with 3D7; in the assay on 7G8; in the assay on AA1029; in the assay on AS120) was “inactive” throughout. In addition, the Potency result with ATS189 is “inactive”. In addition, the figures for the activity, negative = inhibition in assay [3] (setting [5]) and in assay [3] (setting [6]) were 26.2% (inactive) and 15.6% (inactive), respectively.
Regarding `OC[C@@H](O)[C@@H](O)[C@H](O)[C@H](O)CO`, the Potency entry (in assay [1]; in assay [2]; in the assay on 3D7; in the assay on 7G8; with AA1029; with AS120) was “inactive” throughout. Further, in the assay with ATS189, the Potency result was “inactive”. The Z-AUC was -0.605 (inactive) in assay [4], -0.476 in assay [4] (setting [7]) and -0.786 in assay [4] (measured here: PEO4 Z-AUC). Also, the activity, negative = inhibition in [3] (setting [5]) was 7.85% (inactive); in assay [3] (setting [6]) it was 7.16% (inactive).
On to `Cc1ccsc1C(=CCCN1CCC[C@@H](C(=O)O)C1)c1sccc1C`, for which the Potency result (in [1]; in assay [2]; in the assay on 3D7; with 7G8; with AA1029; in the assay with AS120) was “inactive” each time. Moreover, the Potency entry in the assay on ATS189 is “inactive”. The figures for the Z-AUC in [4], in [4] (setting [7]) and in [4] (measured here: PEO4 Z-AUC) were -0.0792 (inactive), 0.789 and 0.901, respectively. For the same molecule, the activity, negative = inhibition was 0.673% (inactive) in assay [3] (setting [5]) and 3.18% (inactive) in [3] (setting [6]).
With `CC(CN(C)C)C(C)(O)Cc1ccc(Cl)cc1` (centres undefined), the Potency result (in assay [1]; in assay [2]; with 3D7) was “inactive” in each case. Moreover, the activity, negative = inhibition in [3] (setting [5]) is 6.13% (inactive); in [3] (setting [6]), 10.7% (inactive).
As to `Cc1c(C)c2c(c(C)c1OC(=O)c1cccnc1)CC[C@@](C)(CCC[C@H](C)CCC[C@H](C)CCCC(C)C)O2`, the Potency result (in assay [1]; in [2]; in the assay with 3D7; in the assay on 7G8; in the assay with AA1029; in the assay with AS120) was “inactive” throughout. For the same molecule, in the assay on ATS189, the Potency result was “inactive”. Also, the activity, negative = inhibition in assay [3] (setting [5]) is -3.82% (inactive); in assay [3] (setting [6]), -2.45% (inactive).
With `O=c1[nH]c(=O)n([C@H]2C[C@H](O)[C@@H](CO)O2)cc1I`, the Potency entry in assay [1] and in [2] was “inactive” each time. The Z-AUC in assay [4] was 1.59 (inactive); in assay [4] (setting [7]), 0.705; in assay [4] (measured here: PEO4 Z-AUC) it was 0.916.
Take `CCCNC(C)(C)COC(=O)c1ccccc1`: the Potency result (in assay [1]; in [2]; with 3D7; in the assay on 7G8; with AA1029; with AS120) was “inactive” in each case. In addition, the Potency result in the assay on ATS189 is “inactive”. Further, the activity, negative = inhibition in assay [3] (setting [5]) was -2.07% (inactive); in [3] (setting [6]), 9.96% (inactive).
Turning to `OCCN1C[C@H](O)[C@@H](O)[C@H](O)[C@H]1CO`, the Potency result in assay [1] and in assay [2] was “inactive” each time. For the same molecule, the Z-AUC in [4] was 0.928 (inactive); in assay [4] (setting [7]) it was 0.927; in assay [4] (measured here: PEO4 Z-AUC), 1.11.
Take `CCCC(O)C(CC)CO` (centres undefined): the Potency entry (in assay [1]; in [2]; in the assay with 3D7; in the assay with 7G8; with AA1029; in the assay on AS120) was “inactive” each time. Further, the Potency entry in the assay with ATS189 is “inactive”. The activity, negative = inhibition in assay [3] (setting [5]) was 12.2% (inactive); in assay [3] (setting [6]), 6.77% (inactive).
As to `CC[N+](CC)(CC(=O)Nc1c(C)cccc1C)Cc1ccccc1`, the Potency entry (in [1]; in assay [2]; with 3D7; in the assay on 7G8; in the assay with AA1029; in the assay with AS120) was “inactive” in each case. For the same molecule, in the assay with ATS189, the Potency entry is “inactive”. In addition, the activity, negative = inhibition in assay [3] (setting [5]) is 15.1% (inactive); in assay [3] (setting [6]), 8.11% (inactive).
Turning to `O=C(CCBr)N1CCN(C(=O)CCBr)CC1`, the Potency entry (in assay [1]; in [2]; with 3D7; in the assay on 7G8; with AA1029; with AS120) was “inactive” in each case. Moreover, the Potency entry in the assay on ATS189 is “inactive”. Further, the activity, negative = inhibition in [3] (setting [5]) was 10% (inactive); in [3] (setting [6]), -0.0848% (inactive).
In the case of `CC(C)C[C@@H](N)C(=O)O`, the Potency result (in assay [1]; in [2]; with 3D7; in the assay with 7G8; in the assay with AA1029; in the assay with AS120) was “inactive” in each case. Also, the Potency entry in the assay with ATS189 is “inactive”. Moreover, the activity, negative = inhibition is 7.68% (inactive) in assay [3] (setting [5]) and 22.5% (inactive) in [3] (setting [6]).
Take `O=C(O)/C=C/c1ccc(Cn2ccnc2)cc1`: the Potency entry in assay [1] and in assay [2] was “inactive” throughout. Moreover, the Z-AUC is 1.62 (inactive) in assay [4], 1.73 in [4] (setting [7]) and 2.28 in assay [4] (measured here: PEO4 Z-AUC).
For `O=C(O)COC(=O)Cc1ccccc1Nc1c(Cl)cccc1Cl`, the Potency result (in assay [1]; in assay [2]; in the assay on 3D7; in the assay with 7G8; in the assay on AA1029; with AS120) was “inactive” throughout. Further, the Potency result with ATS189 is “inactive”. The activity, negative = inhibition in [3] (at 12.8 µM (top of the series), parasite line A) was -3.73% (inactive); in assay [3] (at 12.8 µM (top of the series), parasite line B) it was 2.28% (inactive).
Turning to `NC(=O)c1ccc([N+](=O)[O-])cc1Cl`, the Potency result (in [1]; in assay [2]; in the assay on 3D7; in the assay on AA1029; in the assay on AS120) was “inactive” throughout. The activity, negative = inhibition in assay [3] (setting [5]) was -8.53% (inactive); in [3] (setting [6]) it was 6.47% (inactive). In addition, the Potency in the assay with 7G8 was 8.91 µM (active).
Regarding `CCCCCOC(=O)Nc1nc(=O)n([C@@H]2O[C@H](C)[C@@H](O)[C@H]2O)cc1F`, the Potency entry in [1] and in assay [2] was “inactive” throughout. For the same molecule, the Z-AUC in assay [4] is -0.294 (inactive); in assay [4] (setting [7]) it was -0.525; in [4] (measured here: PEO4 Z-AUC), -0.448.
As for `CC(=O)Nc1ccc(C(=O)O)cc1`, the Potency result (in [1]; in assay [2]; in the assay on 3D7; in the assay with 7G8; with AA1029; with AS120) was “inactive” in each case. In the assay with ATS189, the Potency entry is “inactive”. In addition, the activity, negative = inhibition in [3] (setting [5]) is 7.84% (inactive); in assay [3] (setting [6]) it was 3.26% (inactive).
Turning to `CC(=O)N(CC(O)CO)c1c(I)c(C(=O)NCC(O)CO)c(I)c(C(=O)NCC(O)CO)c1I` (centres undefined), the Potency entry (in assay [1]; in assay [2]; in the assay with 3D7; in the assay on AA1029; in the assay with AS120) was “inactive” throughout. Further, the activity, negative = inhibition is 7.48% (inactive) in assay [3] (setting [5]) and 5.34% (inactive) in [3] (setting [6]). Moreover, the Potency with 7G8 is 11.2 µM (active).
Turning to `CC[N+](C)(CC)CCOC(=O)C1c2ccccc2Oc2ccccc21`, the Potency result (in [1]; in assay [2]; in the assay with 3D7; with 7G8; with AA1029; in the assay on AS120) was “inactive” each time. The Potency entry with ATS189 was “inactive”. For the same molecule, the figures for the activity, negative = inhibition in assay [3] (setting [5]) and in [3] (setting [6]) were -12.5% (inactive) and -20.9% (inactive), respectively.
